Drawing on PubChem BioAssay, this text covers composite z-score and z-score for six compounds.

SMILES strings stand for the structures. Active and inactive are the calls of the source.

The subject of test [1] is Plasmodium falciparum Sir2 (PF13_0152, Sir2A). Description: Plasmodium falciparum Sir2A binding compounds – biochemical, small-molecule microarray, 635 nm fluorescence, primary screen (AID 1098).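 Note: score merges spot fluorescence intensity with its signal-to-noise ratio.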 The note with it: fluorescence 635 nm, higher = more signal.
Test [2] in a line: probe aDKK1 binding to arrayed compounds – biochemical, biotinylated probe, 635/667 nm fluorescence, primary screen (AID 1099).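 Note: score merges 667nm spot fluorescence with signal to noise across triplicate slides.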 The note with it: small-molecule microarray, higher = more signal.
Test [3] is described as follows: probe aCHRDL2 binding to arrayed compounds – biochemical, biotinylated probe, 635/667 nm fluorescence, primary screen (AID 1100). The note with it: small-molecule microarray, higher = more signal.
The nature of test [4]: change in splice reporter luminescence, either direction, cell-based, HEK293, spliceosome inhibition project, primary screen (AID 1101).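 Note: HEK293 cells carrying a splicing-competent luciferase reporter gene; test concentration not given here.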 As to conditions: HEK293 splicing luciferase reporter, 24 h, higher = more signal, called active from +8 up or from −8 down. A general note: A reporter such as luciferase makes a cellular process visible.
Test [5] has as its target Fibroblast growth factor 10 (Homo sapiens) (UniProt O15520). Description: compounds binding fibroblast growth factor 10 – biochemical, small-molecule microarray, 635 nm fluorescence, primary screen (AID 1102). As to conditions: FGF10 binding, fluorescence 635 nm, higher = more signal.
Test [6] relates to glycogen synthase kinase-3 (GSK3A per assay name; protocol says GSK3B). The test can be described thus: compounds binding glycogen synthase kinase-3 – biochemical, small-molecule microarray, 635 nm fluorescence, GSK3A, primary screen (AID 1103). Note: the record names both GSK3A and GSK3B. The note with it: fluorescence 635 nm, higher = more signal.
Test [7] deals with Epidermal growth factor receptor (Homo sapiens) (UniProt P00533). The test can be described thus: compounds binding epidermal growth factor receptor – biochemical, small-molecule microarray, 635 nm fluorescence, primary screen (AID 1104).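 Note: score merges 667 nm emission intensity with spot signal to noise over triplicate slides.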 As to conditions: EGFR binding, higher = more signal.
In test [8] the target is Follistatin-related protein 3 (Homo sapiens) (UniProt O95633). The test can be described thus: compounds binding follistatin-related protein 3 – biochemical, small-molecule microarray, 635 nm fluorescence, primary screen (AID 1105).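 Note: score merges emission near 667 nm and signal to noise per printed spot across three slides.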 As to conditions: FSTL3 binding, higher = more signal.
Test [9] addresses Dickkopf-related protein 1 (Homo sapiens) (UniProt O94907). Description: small molecules binding DKK1 protein – biochemical, small-molecule microarray, 635 nm fluorescence scan, primary screen (AID 1106).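 Note: score merges emission near 667 nm with signal to noise over three replicate slides.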 The note with it: higher = more signal.
The subject of test [10] is Inhibin beta A chain (activin A). Description: small molecules binding activin A – biochemical, small-molecule microarray, 635 nm fluorescence scan, primary screen (AID 1107).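 Note: mouse activin A protein probed at 4.33 µg/mL on printed slides; score merges bound-protein fluorescence near 667 nm with spot signal-to-noise.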 As to conditions: INHBA, higher = more signal.
Test [11] relates to Human papillomavirus type 1a protein E7 (residues 44-93). Description: small molecules binding HPV E7 44-93 – biochemical, small-molecule microarray, residues 44-93, 635 nm fluorescence, primary screen (AID 1108).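 Note: E7 fragment applied at 1 µg/mL in TBST for 1 h at 4 C; score combines spot fluorescence with its signal to noise ratio.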 The note with it: fluorescence 635 nm, higher = more signal.
The nature of test [12]: hepatitis C replication reporter changes, two-sided – Huh7 cells, luciferase reporter, HCV replication inhibitor project, primary screen (AID 1109).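 Note: huh7 hepatoma cells harbouring a luciferase neomycin HCV replicon reporter; luciferase luminescence as measure of HCV replicon replication; test concentration not given here.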 The note with it: Huh7 HCV replicon luciferase reporter, 48 h; higher = more signal.
Test [13] addresses Left-right determination factor 2 (Homo sapiens) (UniProt O00292). The test can be described thus: small molecules binding LEFTY2 protein – biochemical, small-molecule microarray, 635 nm fluorescence scan, primary screen (AID 1110). The note with it: higher = more signal.
For test [14], the target named is Calmodulin-1 (Homo sapiens) (UniProt P0DP23). The test can be described thus: small molecules binding calmodulin-1 with EGTA – biochemical, small-molecule microarray, Cy5-labelled CALM1, profiling panel (AID 1111).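 Note: labelled calmodulin applied in Tris saline Tween buffer holding calcium plus EGTA and DTT.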 The note with it: Cy5-CALM1 binding fluorescence, higher = more signal.
Test [15] has the same target. The test can be described thus: small molecules binding Ca-loaded calmodulin-1 – biochemical, small-molecule microarray, Cy5-labelled CALM1, plus calcium, artefact control for SMM control-protein annotation, profiling panel (AID 1112).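 Note: score merges spot fluorescence with signal to noise from triplicate slides.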 The note with it: Cy5-CALM1 binding fluorescence, higher = more signal.
The nature of test [16]: probe aWnt5a binding to arrayed compounds – biochemical, biotinylated probe, 635/667 nm fluorescence, primary screen (AID 1113).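 Note: score merges 667 nm fluorescence intensity with signal-to-noise per printed feature.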 As to conditions: small-molecule microarray, higher = more signal.
A short description of test [17]: probe aShh binding to arrayed compounds – biochemical, biotinylated probe, 635/667 nm fluorescence, primary screen (AID 1114).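 Note: probe is biotin-labelled aShh protein from a stem cell growth factor screen; measures binding of labelled protein to compounds printed on the slide; score merges feature fluorescence at 667 nm with signal-to-noise.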 The note with it: small-molecule microarray, higher = more signal.
The nature of test [18]: probe aNog binding to arrayed compounds – biochemical, biotinylated probe, 635/667 nm fluorescence, primary screen (AID 1115).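 Note: probe is biotinylated aNog protein used at 0.15 µg/mL for 1 h at 4 C; z-score combines 667 nm fluorescence of each spot with its signal to noise.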 The note with it: small-molecule microarray, higher = more signal.
Test [19] has as its target Torsin-1A-interacting protein 1 (Homo sapiens) (UniProt Q5JTV8). The test can be described thus: compound microarray binding of lysate hLAP1 – cell lysate, small-molecule microarray, COS7 lysate, 635/667 nm fluorescence, primary screen (AID 1116). The note with it: 635 nm fluorescence, higher = more signal.
Test [20] addresses Alpha-bungarotoxin (Bungarus multicinctus) (UniProt P60615). Description: compounds binding labelled alpha-BTX control protein – biochemical, small-molecule microarray, Alexa647 label, 635/667 nm fluorescence, artefact control for SMM control protein annotation, profiling panel (AID 1117). The note with it: alpha-BTX-A647 binding fluorescence, higher = more signal.

Sequence of Epidermal growth factor receptor (Homo sapiens) (P00533 whole entry, looked up): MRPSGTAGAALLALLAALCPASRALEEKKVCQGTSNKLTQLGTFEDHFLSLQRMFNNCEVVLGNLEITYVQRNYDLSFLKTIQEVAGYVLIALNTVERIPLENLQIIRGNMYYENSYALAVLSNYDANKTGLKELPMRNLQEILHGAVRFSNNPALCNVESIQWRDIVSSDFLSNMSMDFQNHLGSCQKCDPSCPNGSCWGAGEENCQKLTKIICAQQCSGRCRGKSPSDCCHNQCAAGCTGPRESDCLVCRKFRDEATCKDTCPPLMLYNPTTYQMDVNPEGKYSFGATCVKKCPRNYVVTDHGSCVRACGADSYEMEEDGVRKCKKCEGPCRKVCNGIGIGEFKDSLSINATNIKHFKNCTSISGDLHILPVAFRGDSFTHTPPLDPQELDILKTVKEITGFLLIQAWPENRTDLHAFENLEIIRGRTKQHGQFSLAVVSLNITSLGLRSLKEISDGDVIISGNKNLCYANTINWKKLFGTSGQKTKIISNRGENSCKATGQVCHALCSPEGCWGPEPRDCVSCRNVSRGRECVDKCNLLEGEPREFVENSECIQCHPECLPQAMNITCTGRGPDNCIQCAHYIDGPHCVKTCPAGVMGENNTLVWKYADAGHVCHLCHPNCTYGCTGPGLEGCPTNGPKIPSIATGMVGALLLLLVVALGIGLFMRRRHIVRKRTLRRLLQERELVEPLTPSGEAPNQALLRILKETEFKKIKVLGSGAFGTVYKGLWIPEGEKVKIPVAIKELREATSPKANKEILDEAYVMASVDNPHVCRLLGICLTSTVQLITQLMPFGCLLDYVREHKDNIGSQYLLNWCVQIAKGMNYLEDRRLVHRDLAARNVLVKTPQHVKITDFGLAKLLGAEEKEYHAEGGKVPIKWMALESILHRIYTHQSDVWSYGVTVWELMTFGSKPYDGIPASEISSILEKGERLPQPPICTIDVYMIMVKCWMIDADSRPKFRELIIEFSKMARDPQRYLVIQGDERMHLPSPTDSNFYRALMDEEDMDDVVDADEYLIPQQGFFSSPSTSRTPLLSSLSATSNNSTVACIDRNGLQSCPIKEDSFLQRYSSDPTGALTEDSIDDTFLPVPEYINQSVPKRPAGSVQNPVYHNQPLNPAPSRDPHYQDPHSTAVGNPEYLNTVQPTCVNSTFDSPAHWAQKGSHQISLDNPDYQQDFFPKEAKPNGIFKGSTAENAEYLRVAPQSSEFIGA
Sequence of Torsin-1A-interacting protein 1 (Homo sapiens) (Q5JTV8 whole entry, looked up): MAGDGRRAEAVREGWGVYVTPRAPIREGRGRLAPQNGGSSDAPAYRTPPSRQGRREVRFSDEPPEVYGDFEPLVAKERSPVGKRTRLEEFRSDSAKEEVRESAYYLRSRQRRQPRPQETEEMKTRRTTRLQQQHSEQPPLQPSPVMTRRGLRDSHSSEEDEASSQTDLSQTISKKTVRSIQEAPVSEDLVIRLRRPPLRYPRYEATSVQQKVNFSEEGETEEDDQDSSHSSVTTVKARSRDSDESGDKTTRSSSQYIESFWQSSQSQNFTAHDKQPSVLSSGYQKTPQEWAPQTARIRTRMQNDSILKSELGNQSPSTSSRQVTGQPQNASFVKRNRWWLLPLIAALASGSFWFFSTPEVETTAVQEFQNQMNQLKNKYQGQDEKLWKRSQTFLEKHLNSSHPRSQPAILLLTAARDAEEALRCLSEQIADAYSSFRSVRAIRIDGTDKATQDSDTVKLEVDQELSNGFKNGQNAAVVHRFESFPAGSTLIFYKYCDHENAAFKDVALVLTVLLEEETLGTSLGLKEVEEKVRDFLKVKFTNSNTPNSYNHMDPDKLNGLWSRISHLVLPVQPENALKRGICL
Sequence of Fibroblast growth factor 10 (Homo sapiens) (O15520 whole entry, looked up): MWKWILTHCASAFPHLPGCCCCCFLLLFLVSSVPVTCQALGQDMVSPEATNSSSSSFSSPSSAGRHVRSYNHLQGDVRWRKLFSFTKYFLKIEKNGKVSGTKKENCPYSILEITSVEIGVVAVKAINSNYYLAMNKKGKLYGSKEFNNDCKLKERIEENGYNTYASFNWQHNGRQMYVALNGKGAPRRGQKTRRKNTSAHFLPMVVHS
Sequence of Left-right determination factor 2 (Homo sapiens) (O00292 whole entry, looked up): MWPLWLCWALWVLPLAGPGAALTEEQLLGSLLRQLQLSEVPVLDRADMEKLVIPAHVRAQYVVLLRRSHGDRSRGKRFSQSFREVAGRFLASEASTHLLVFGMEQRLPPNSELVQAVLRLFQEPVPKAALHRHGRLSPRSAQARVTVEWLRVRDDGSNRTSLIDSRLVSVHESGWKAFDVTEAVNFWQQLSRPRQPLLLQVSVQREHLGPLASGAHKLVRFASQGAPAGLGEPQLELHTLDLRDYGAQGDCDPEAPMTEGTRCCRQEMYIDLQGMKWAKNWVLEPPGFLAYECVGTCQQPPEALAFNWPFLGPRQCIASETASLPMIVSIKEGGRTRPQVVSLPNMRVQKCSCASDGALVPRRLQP
Sequence of Follistatin-related protein 3 (Homo sapiens) (O95633 whole entry, looked up): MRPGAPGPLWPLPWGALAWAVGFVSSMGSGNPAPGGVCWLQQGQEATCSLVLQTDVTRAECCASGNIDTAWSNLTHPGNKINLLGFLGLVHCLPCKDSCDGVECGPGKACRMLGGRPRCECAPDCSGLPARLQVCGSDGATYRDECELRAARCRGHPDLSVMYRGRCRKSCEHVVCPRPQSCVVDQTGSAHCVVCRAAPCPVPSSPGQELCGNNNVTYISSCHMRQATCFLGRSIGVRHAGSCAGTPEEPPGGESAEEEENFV
Sequence of Alpha-bungarotoxin (Bungarus multicinctus) (P60615 whole entry, looked up): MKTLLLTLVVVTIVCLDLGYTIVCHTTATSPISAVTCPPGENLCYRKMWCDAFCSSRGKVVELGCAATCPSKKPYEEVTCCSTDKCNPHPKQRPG
Sequence of Dickkopf-related protein 1 (Homo sapiens) (O94907 whole entry, looked up): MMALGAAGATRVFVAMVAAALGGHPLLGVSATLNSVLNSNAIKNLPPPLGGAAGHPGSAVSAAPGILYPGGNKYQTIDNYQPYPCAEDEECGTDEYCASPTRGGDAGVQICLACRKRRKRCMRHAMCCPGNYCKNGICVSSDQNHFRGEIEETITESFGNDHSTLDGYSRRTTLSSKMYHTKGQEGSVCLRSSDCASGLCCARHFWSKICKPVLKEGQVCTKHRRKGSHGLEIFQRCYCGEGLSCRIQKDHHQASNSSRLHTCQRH

Regarding `CC[C@@H]1[C@H]2C3C(=O)N(CC)C(=O)C3CC(=O)[C@H]2[C@H](c2ccc(C)cc2)N1S(=O)(=O)c1ccc(C)cc1` (stereo not given in full), the composite z-score in test [1] was found to be 1.11; in test [2] it was 0.415; in [3], 0.46; in test [5], 0.894; in test [6], 1.27; in test [7], 0.183. For the same compound, the composite z-score in [8] came out at 0.955; in test [9], 0.0029; in test [10] it was 0.617; in test [11], 1.4; in test [13], 0.174; in [14] it was 1.01. Further, the composite z-score in [15] was 0.715; in [16], -0.124; in test [17], -0.0035; in [18], -0.115; in [19], -0.154; in test [20] it was 0.484. Also, the z-score in test [4] was 0.16 (inactive); in test [12], -2.17.
With `O=C1O[C@H](c2ccccc2)[C@H](c2ccccc2)N2[C@H]1[C@@H](C(=O)O)[C@]1(C(=O)Nc3ccccc31)[C@H]2c1ccc(O)cc1`, the composite z-score was 0.663 in [1]; -0.391 in [2]; 0.253 in test [3]; 0.619 in [5]; -0.219 in [6]; -0.552 in test [7]. Moreover, the composite z-score was -0.532 in [8]; -0.836 in [9]; -1.37 in test [10]; 0.49 in test [11]; -0.274 in [13]; -0.2 in test [14]. The composite z-score in test [15] is -0.262; in [16] it was -0.1; in test [17], -0.262; in test [18], 0.101; in test [19] it was -0.321; in test [20] it was -0.286. The z-score in test [4] was -0.531 (inactive); in test [12] it was -0.361.
Take `CC(C)CN1C(=O)[C@@]2(Cc3ccccc31)c1ccccc1C(=O)N(Cc1ccccc1C(F)(F)F)[C@H]2c1ccc(CO)cc1`: the composite z-score in test [1] is 0.957; in test [2], -0.0363; in test [3] it was 0.223; in test [5], -0.621; in test [6] it was -1.59; in test [7] it was -0.478. The composite z-score was -0.676 in test [8]; -1.05 in test [9]; 0.731 in test [10]; -1.57 in test [11]; -0.584 in [13]; -0.566 in test [14]. Also, the composite z-score in [15] is -0.815; in test [16], -0.2; in [17] it was -0.138; in test [18], -0.303; in [19], -1.07; in [20], 0.14. The z-score is -0.596 (inactive) in test [4] and 0.186 in test [12].
As for `Cc1ccc(S[C@]2(C(=O)NC(C)C)CC(=O)N(Cc3ccccc3C(F)(F)F)[C@@H]2c2ccc(CO)cc2I)cc1`, the composite z-score is 1.29 in test [1]; 0.386 in test [2]; 1.09 in test [3]; -1.41 in test [5]; -1.1 in test [6]; -1.64 in [7]. The composite z-score in test [8] is -1.29; in [9] it was -1.7; in test [10], 0.889; in test [11], 0.187; in test [13], -0.796; in [14], -0.301. The composite z-score in [15] was 0.0016; in [16], -0.13; in [17], -0.0769; in test [18] it was -0.0965; in [19], -0.0123; in [20], 1.65. The z-score was -1.42 (inactive) in test [4] and -2.54 in [12].
As to `CCOC(=O)C[C@H]1[C@H](OC(=O)c2ccc(-c3ccccc3)cc2)[C@@H](NC(=O)c2ccc3ccccc3c2)c2cc(OCCCO)ccc2N1C(=O)c1ccc2ccccc2n1`, the composite z-score in test [1] was 0.33; in test [2], -0.0069; in test [3], 0.221; in test [5] it was 0.577; in [6] it was 0.439; in test [7] it was 0.098. Moreover, the composite z-score in [8] came out at 0.458; in test [9] it was 0.426; in test [10], 0.31; in test [11] it was 1.18; in test [13], 0.249; in [14] it was 1.31. Also, the composite z-score was 0.593 in test [15]; -0.0445 in [16]; -0.112 in test [17]; -0.324 in test [18]; 0.639 in [19]; 0.0804 in test [20]. The z-score in test [4] is -0.634 (inactive); in test [12], -1.07.
Take `CC=CC(O)C1C=CC2C(=O)N(c3ccccc3)C(=O)C2N1Nc1ccccc1` (stereo not given): the composite z-score was 1.37 in test [1]; 0.864 in test [2]; 0.882 in test [3]; 1.11 in [5]; 1.29 in test [6]; 0.247 in [7]. In addition, the composite z-score in test [8] came to 1.36; in test [9] it was 0.239; in test [10] it was 0.871; in test [11], 1.19; in [13], 0.215; in test [14] it was 0.667. The composite z-score in [15] worked out at 0.362; in test [16], 0.136; in test [17], 0.304; in test [18], 1.16; in test [19] it was 1.1; in test [20] it was 1.89. Moreover, the z-score was -0.0227 (inactive) in test [4] and 0.527 in [12].
